Most compounds without a hit are left out; they make up all but 4.7% or so of the library.
D1 PAM: Potentiators of Human D1 Dopamine Receptor: qHTS; potentiation, % at 10 µM; 360,000 compounds, 0.036% hits; HEK293 TREx D1 cells, calcium flux, dopamine EC20 potentiation; in the data active = potentiation above about 30%; note: 0% is about no effect
Target sequence (P21728 whole entry, looked up): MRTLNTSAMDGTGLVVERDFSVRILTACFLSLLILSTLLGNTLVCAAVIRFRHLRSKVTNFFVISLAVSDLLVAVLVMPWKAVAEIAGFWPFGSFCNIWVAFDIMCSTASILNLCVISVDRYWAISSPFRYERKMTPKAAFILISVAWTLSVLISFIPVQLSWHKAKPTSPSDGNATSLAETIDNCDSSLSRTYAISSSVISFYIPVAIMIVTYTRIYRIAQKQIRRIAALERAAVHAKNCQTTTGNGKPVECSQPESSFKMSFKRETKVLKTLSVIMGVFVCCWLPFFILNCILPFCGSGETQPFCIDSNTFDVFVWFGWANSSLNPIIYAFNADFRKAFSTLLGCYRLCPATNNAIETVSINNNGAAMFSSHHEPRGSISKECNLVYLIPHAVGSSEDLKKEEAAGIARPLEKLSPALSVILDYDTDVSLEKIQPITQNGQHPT
D1 antagonist: Antagonist of Human D 1 Dopamine Receptor: qHTS; HEK293 TREx D1 cells, calcium flux, dopamine EC80; stronger effect = lower value; 360,000 compounds, 3.2% hits; D(1A) dopamine receptor (Homo sapiens), P21728; activity change, negative = inhibition, % at 10 µM; in the data active = activity change below about -30%; note: % is set by controls: 0 for no effect and ±100 for the full control effect
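Allosteric or orthosteric antagonism assessed as attenuation of the calcium response to EC80 dopamine, added 180 s after compound, in induced HEK293 Trex D1 cells loaded with no-wash calcium dye.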
TRHR agonist: qHTS for Small Molecule Agonists and Allosteric Enhancers of Human TRH Receptor: Primary Screen for Agonists; Thyrotropin-releasing hormone receptor (Homo sapiens), P34981; TRHR cells, calcium flux fluo-8, FDSS agonist mode; activation, % at 2 µM; 360,000 compounds, 0.18% hits; note: 0% is about no effect
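Agonist-mode FDSS calcium read (Ex 480/Em 530, 1 s cycles) in 1536-well TRHR cells with fluo-8 dye, after 10-cycle baseline and 23 nL compound addition; TRH at EC20 (10 nM final) added afterwards for the enhancer phase.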
TRHR enhancer: qHTS for Small Molecule Agonists and Allosteric Enhancers of Human TRH Receptor: Primary Screen for Enhancers; Thyrotropin-releasing hormone receptor (Homo sapiens), P34981; TRHR cells, fluo-8 calcium fluorescence, EC20 TRH enhancement; enhancement, % at 2 µM; 360,000 compounds, 0.66% hits; AID 493056, 2011; in the data active = enhancement above about 30%; note: 0% is about no effect
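Enhancer read-out: after compound pinning and an initial kinetic agonist-mode read, an EC20 of TRH (10 nM final) was injected and fluo-8 calcium signal (Ex 480/Em 530) followed at 1 s/cycle for 100 cycles in TRHR-expressing cells.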
D1 agonist: Allosteric Agonists of the Human D1 Dopamine Receptor: qHTS | HEK293 T-REx D1 cells, calcium flux, agonist mode | activation, % at 2 µM | 360,000 compounds, 1% hits | AID 504660, 2011; note: 0% is about no effect
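Agonism was scored from calcium flux recorded over 180 s (1 read/s) after pintool compound addition, following a 10-cycle baseline. Cells were inducible force-coupled HEK293 TREx D1, plated overnight at 30 C and loaded with no-wash calcium dye.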
* marks the source's active call; other numbers are inactive results; · = no result given. Cut-off read from the data, not from the text of the source, unless noted: active = activation above about 30%; inactive = the rest.

SMILES | D1 PAM | D1 antagonist | TRHR agonist | TRHR enhancer | D1 agonist
COc1cc(N)c(Cl)cc1C(=O)N[C@H]1CCN(CCCOc2ccc(F)cc2)C[C@H]1OC | -2.4 | -2.9 | -0.5 | 5.2 | 12.3
COc1ccccc1N/C(N)=N/c1nc(C(F)(F)F)cc(=O)[nH]1 | -10.4 | -56.9* | 0.0 | 1.2 | 4.0
CCCCCCCCCCOC(=O)Cn1c(COc2ccc(OC)cc2)[n+](C)c2ccccc21 | -4.2 | -17.5 | 4.2 | 2.7 | 138.5*
Cc1cc(C)n2c(Nc3ccccc3C)c(-c3cccs3)nc2n1 | 0.1 | 4.8 | -0.8 | -0.1 | 6.1
CSc1ccc(NC(=O)NCCCN2CCN(c3ccccc3F)CC2)cc1 | -4.0 | -72.9* | 0.7 | -0.7 | 37.0*
CC1CCCCN1C(=O)CSc1nc(-c2ccccc2)no1 (stereo unspecified) | -2.2 | 4.7 | -0.4 | -6.0 | 1.0
O=C(CSc1cc([N+](=O)[O-])cc(S(=O)(=O)Cc2ccccc2)c1)NC1CC1 | -8.7 | -40.0* | -0.4 | -0.7 | 2.1
C/C(=N\N=C(N)N)c1cccc(Cl)c1 | -10.3 | -47.3* | 1.4 | 1.9 | 5.2
Cc1ccc(/C=C2/Sc3ccc(C(=O)N4CCN(C)CC4)cc3NC2=O)cc1 | -23.6 | -82.0* | 1.2 | 29.2 | 16.9
CC1(c2ccccc2)NC(=O)N(CC(=O)NNC(=O)c2ccccc2)C1=O (stereo unspecified) | -2.6 | -43.0* | -0.1 | 2.0 | 3.9
COc1ccc(Br)cc1C1CC(=O)N2CN(Cc3ccccc3)CSC2=C1C#N (stereo unspecified) | -1.1 | -31.1* | 1.0 | 0.4 | 2.0
O=C(Nc1ccc(O)c(-c2nc3ccccc3o2)c1)c1sc2ccccc2c1Cl | 0.4 | -30.5* | 0.4 | 0.9 | -0.3
CCOC(=O)c1c(C)[nH]c(C(=O)CN(C)CC(=O)Nc2ccccc2Cl)c1C | -10.8 | -41.0* | -0.2 | -3.5 | 4.8
C=CCNC(=O)COC(=O)COc1ccc(Cl)cc1 | -5.5 | -26.1 | -0.2 | -5.7 | 2.6
CC(=O)c1ccc(NC(=O)c2cccc(N3C(=O)c4ccccc4C3=O)c2)cc1 | -0.4 | -31.5* | 0.6 | 6.7 | 2.1
CCOc1cccc(-c2c(C(=O)N/N=C/c3cccs3)nnn2-c2nonc2N)c1 | 10.1 | 50.6 | 1.3 | 21.7 | 30.2*
COCCCNCCCOc1ccc(Cl)cc1Br | -3.9 | -1.4 | 2.3 | 1.0 | 8.0
Cc1cc(C)n(-c2nc(SCCN(C)C)c3c4c(sc3n2)CCCC4)n1 | 3.0 | 2.9 | 0.1 | 37.8* | 10.9
COc1ccc(S(=O)(=O)Nc2ccccc2C(=O)Nc2nc(-c3ccc(F)cc3)cs2)cc1OC | -5.5 | -21.9 | 1.5 | -4.7 | 12.8
COCCN1C(=S)N[C@@H](c2ccccc2)C(C(=O)OC)=C1C | -2.8 | 6.7 | 0.5 | -3.8 | 0.7
Cc1ccc2nc(SCc3nnc(-c4ccccc4)o3)[nH]c2c1 | -0.5 | 12.4 | -0.8 | 8.5 | -0.8
O=C(CCc1c[nH]c2ccccc12)NCCc1ccc(Cl)cc1 | -0.2 | -32.6* | -0.3 | -2.7 | -0.2
CSc1ccccc1NC(=O)CSc1nnc(CNC(=O)c2ccccc2F)n1C | · | 4.9 | 0.1 | 3.5 | 48.3*
Fc1ccc(C2=NN(c3ccccc3)C(c3ccco3)C2)cc1 (stereo unspecified) | -1.6 | 8.2 | -0.6 | -1.9 | 4.0
CCOC(=O)c1ccc(N2C(=O)c3n[nH]c(-c4ccco4)c3C2c2cccc(F)c2)cc1 (stereo unspecified) | 9.0 | 33.2 | 6.9 | 33.9* | 16.3
SMILES | D1 PAM | D1 antagonist | TRHR agonist | TRHR enhancer | D1 agonist
COC(=O)c1sc2ncn(CC(=O)NCCc3ccc(OC)c(OC)c3)c(=O)c2c1C | -1.9 | 5.1 | 0.4 | -2.7 | 3.7
COc1ccccc1C(=O)NC1CC2CCC(C1)N2Cc1ccccc1 (stereo unspecified) | -11.7 | -49.9* | 0.0 | 9.2 | -0.5
CC(=O)Nc1ccc(C)cc1-c1nc2ccccc2n(CC(=O)c2ccc(Cl)cc2)c1=O | -0.6 | -10.3 | 0.3 | -2.5 | 1.4
Cc1ccc(S(=O)(=O)N(C)C)cc1NC(=O)COC(=O)CSc1ccccc1 | -7.4 | -18.0 | 0.2 | 5.1 | 2.4
CC(C)CC(NC(=O)C1CCCCC1)C(=O)Nc1cccc(C(F)(F)F)c1 (stereo unspecified) | -0.1 | -0.4 | 0.6 | 4.8 | 1.3
COc1ccc(CCNc2ncnc3c2cnn3-c2ccc(C)c(Cl)c2)cc1 | -3.5 | -62.6* | 0.6 | 0.4 | 3.3
Cc1ccc2scc(N3CCN(c4ccc(F)cc4)CC3)c(=O)c2c1 | -1.5 | 5.4 | -0.2 | 38.6* | 2.2
COc1ccc(C(=O)/C(C#N)=N/Nc2ccc([N+](=O)[O-])cc2)cc1 | -3.6 | -38.8* | 5.0 | -6.0 | 25.7
COc1ccc(CN2C3CCC2CC(NC(=O)c2cccc(F)c2)C3)cc1 (stereo unspecified) | -10.7 | -25.5 | 0.4 | -10.4 | 8.1
CCc1cccc(NC(=O)Cn2nc(C)c3sc4ccccc4c3c2=O)c1 | -1.4 | -42.3* | -0.9 | -1.1 | 1.5
CCOc1ccccc1C(=O)NCc1nc2cccnc2n1Cc1ccc(C)cc1 | -1.2 | 11.2 | 0.2 | 0.2 | 0.3
Cc1cccc(CCNC(=O)c2cc3c(=O)[nH]c4ccc(C)cc4c3s2)c1 | -4.2 | -9.6 | 0.2 | -10.7 | 0.1
Cn1cc(SCC(=O)Nc2ccc3c(c2)OCCO3)c2ccccc21 | -2.1 | -38.9* | -0.7 | -2.4 | -1.3
COc1ccc(Cn2c(O)c(C=Nc3ccc(OC)cc3)c3ccccc3c2=O)cc1 | 1.8 | 5.3 | 0.8 | -3.7 | 2.2
C/C(=N\N=C(N)N)c1ccc(Cl)cc1Cl | -9.8 | -35.8* | 1.4 | 4.5 | 12.9
CCCCNc1ccc2c3c(cccc13)C(=O)N(CCCC)C2=O | 4.3 | -70.6* | 285.8* | -13.8 | 700.2*
O=[N+]([O-])c1cccc(-c2ccc(/C=N/Nc3nc(N4CCCCC4)nc(N4CCCCC4)n3)o2)c1 | 0.8 | 3.1 | -1.1 | -2.3 | 4.6
N#C/C(=N\Nc1cccc([N+](=O)[O-])c1)C(=O)c1ccc(Br)cc1 | -2.9 | -34.2* | 0.8 | -5.8 | 21.3
CN(C)c1ccc(/C=C/c2cc[n+](C)cc2)cc1 | -4.3 | -15.5 | 9.2 | 2.9 | 6.1
Cc1nn2c(-c3ccccc3)ccnc2c1Br | 1.3 | 24.7 | 0.2 | 4.6 | 0.9
COc1ccc(NCc2cc3cc4c(cc3n(CC(=O)Nc3cccc(F)c3)c2=O)OCO4)cc1 | 4.5 | -5.3 | -0.7 | 12.7 | 152.9*
